Assay results published in article PMC12864922, “TDP-43 directly inhibits mRNA accumulation in neurites through modulation of mRNA stability”.
The full ranking holds about 9,900 sequences; the median of “r (bound/input frequency ratio)” is about 0.7, and the highest 2% start at about 6.5. The list comes from a sample in which the highest values are over-represented; it also holds similar and randomly drawn sequences.

B1: ENSMUSG00000029636.202|Wasf3|244:248 (ssRNA)
RNA: GGGAGUUCUACAGUCCGACGAUCGCUUCGAUAUCCGCAUGCUAACCAAAUGGCGAUUCCAUAGUCCUGGCUGAGGCAGGGGCUCAAAGUCCAGUGUCUGCUUUGCAAUUCUGGAAGGACAGCUGCUUAUUUAAAUAAGUCUGUGAUAUCCGCAGGCUUGGGUUACAGGGAGGACCUUGCAGAGGGACCAGGACACUGCCUUCCCUUAGGUGCAUUAUUUACGUGGCCUGCAGCUCUUAAUAUCUCUCACUGUUUAUGAAAAGAAAGAUUCAGAUCCGGGGUGACAUACACACAGUUGACAGGGCUCUUGCGGUCGCACUAGUGUGGAAUUCUCGGGUGUCAAGG
B2: ENSMUSG00000061578.835|Ksr2|29:33;71:75;146:150 (ssRNA)
RNA: GGGAGUUCUACAGUCCGACGAUCGCUUCGAUAUCCGCAUGCUAAAGGGCUCAGUCCAUAGCUGCCUGACUCACACAUUCUAGGCCUUUCUUGAGGCAAGUGUUCAUCAUGAUACACACAGGGUGAGGAGGAGUUUCUUCAUGGCAAACAGGAAGCAAAGAGCAAUACAGGAAAAGGUCAGGGGUGAGAACACACAUUGCCACUUCCUCCAGCUAGGACCUUUGAGCAUCACAUUGUGAAGCCAUCCAGGGACUUGGGGGUUAGGUCAGAGGUAUCAAUACAUCUCCGGAAACAUCGUCACAGACUCUUGCGGUCGCACUAGUGUGGAAUUCUCGGGUGUCAAGG
B3: ENSMUSG00000004113.468|Cacna1b (ssRNA)
RNA: GGGAGUUCUACAGUCCGACGAUCGCUUCGAUAUCCGCAUGCUAGCAAAAAUUUAUAUUUAACAGUGUUGAGAGAGAGAGAGAGAGAGCGAGAGAGAGAGAGAUCCAGUCAUGCAACACAAAUGGGAUCUACUUUUAAACAACAGUCCUUUGACUAGUUUGCUGCCUGAAUAAUAUUUACAAACUAAACUUUGGAUUCUGCUCUUGUUUCUACAAUGAUUUUUUGUAUAAAGCAAAGUCCUUGGAUUAAAUAAAAACAACCCAAAAAAAAAAUCAAAAUCAAAACCCAGGAUGCAACUGGGUGACUCUUGCGGUCGCACUAGUGUGGAAUUCUCGGGUGUCAAGG
B4: ENSMUSG00000058297.109|Spock2|57:62 (ssRNA)
RNA: GGGAGUUCUACAGUCCGACGAUCGCUUCGAUAUCCGCAUGCUAUGUACACACAGCAAGGCUUACUAUCCGUCUCCUGACAUCCGAAGAGCUCGUCGCAGCACACACUAAUGGCCCUUGGGCUGCACGUGGUUAAGCAUAGCUGUCUCUGUGGCCCAACACAAAGAGGUAAACUUACUUAAAACACAGGGGUUUUGUUGCUGUUUGUUUUUUGUUAGUUUGUUUGUUGAUAAUUGGAUUGAGGAGUUAAUCCUCUGUCACAAUGUCAAAAGCAUGGACAUCCCUGAUAGAUUAUCUCUCAACCUCUCUUGCGGUCGCACUAGUGUGGAAUUCUCGGGUGUCAAGG
B5: ENSMUSG00000028439.270|Fam219a|220:224 (ssRNA)
RNA: GGGAGUUCUACAGUCCGACGAUCGCUUCGAUAUCCGCAUGCUAAGCUGAGGCUGUAGCUCAGUGAGAUGGUGGCUCUCCCAUGGCUGAAGACAAGUGCAAGCAGAGAGAGCCUCAGGCUGCUGGGCCUCGGACCCACGAGCCUCCUCUCACUGAGCCAGUGCGGCCAGAGUGUCUCUCCUUCAGGCGCCCCACAUGCCAGCAUUUCCACCCUCUGGAUUCUCCUCACAUGUCACUCUCCAGGUGCCGGGGCCUAGAGUGGGCCACACAGAAGGAGGAGUGGGGCUGUUGGCUUAGGAAGGGAACUCUUGCGGUCGCACUAGUGUGGAAUUCUCGGGUGUCAAGG
B6: ENSMUSG00000061578.426|Ksr2 (ssRNA)
RNA: GGGAGUUCUACAGUCCGACGAUCGCUUCGAUAUCCGCAUGCUAGACCACUGACCCGUCCAGACCCUCGCUUCUUACAAUGCCUCUUCUUCUGCCAGACCAGCCACCUGCCCCACUAACACCAAAUGGCUUCUGUCCCUGCUUCACGUUGCAAAUCCUUCAAGACAGAAGUUUCAGAGGGGAUAGUUCCUUCUAACCUUGUACUGGGACAUCAUCUAUGUCCCCAUCCCCAGAGCUGAAUUAGAGACACCAAGUAGCCUCUUGGGUUGUUUUGUGGGGUGUUCCCCUUGCUGGUCAAAGGAGUGCUCUUGCGGUCGCACUAGUGUGGAAUUCUCGGGUGUCAAGG
B7: ENSMUSG00000058297.310|Spock2 (ssRNA)
RNA: GGGAGUUCUACAGUCCGACGAUCGCUUCGAUAUCCGCAUGCUAGCAGCUAGCUACUGGGGACCUUGUGCUGAGGCUUCCAGGACAAAGCCCCAGUCUGGCUCUCCCCCAGCCUCUCAGGGGCACUGGCUGGUCACAUCCACUGAGUAUUGAUCGGUUGGACUUUAGGGAAGAGCCUCCUCCUUCCCAUUCCUUUCUGCCACCCUGGAAUGGCCACCUUAAUCGUCAUCUCCUCGGGGGGAAUACGGAAAUGUCACCAAGCUCCAUAAAGUGCUUCUCAUUCCACGACACAGUUCUGACUCUCCCUCUUGCGGUCGCACUAGUGUGGAAUUCUCGGGUGUCAAGG
B8: ENSMUSG00000090935.19|Synj2bp (ssRNA)
RNA: GGGAGUUCUACAGUCCGACGAUCGCUUCGAUAUCCGCAUGCUAAUUAUUUAGUCACGGAGGAAGAGAUCAACCUGACGAGAGGACCUUCGGGUAAAUGGCCAAGAUCUGAAGAACCUGCUGCACCAAGAUGCUGUAGACCUCUUCCGUAAUGCGGGAUGUGCUGUGUCCCUGAGAGUACAGCACAGGUUACCAGUGCAGAAUGGACCUAUAGUACAUCGAGGUGAAGGAGAGCCAAGUGGAGUUCCUGUAGCUAUGGUGCUGCUACCAGUGUUUGCCCUCACCAUGGUAGCAGUUUGGGCCUUCUCUUGCGGUCGCACUAGUGUGGAAUUCUCGGGUGUCAAGG
B9: ENSMUSG00000061578.1360|Ksr2|254:258 (ssRNA)
RNA: GGGAGUUCUACAGUCCGACGAUCGCUUCGAUAUCCGCAUGCUAAGGCAAGCAACCUUGCCAAGGCAGGCCAGACAGGACAGCCCAGCUUCCCACUCCAGACAUGUUGUUCUUACAUCUCUGACCCAGUGAUCUUUCUAGGGGUCUGUCACAUGUCCCAACAGGUGGACAGCUCUCCAAGUCACCAACCUGAGGAAAAUAUCCCUCCUUGUAAAAAGGCUUUCUCUUUGUAAAUGAUUCUGUUGCCUUUUUCUAAACACAAAGUAUAUAUACCUAUAAAUGCUAUAUAUAUUAUAUAACACAAUCUCUUGCGGUCGCACUAGUGUGGAAUUCUCGGGUGUCAAGG

Target: TDP-43 (Homo sapiens, UniProt Q13148 1-414)
Experiment: RNA Bind-n-Seq with designed 260-mer pool; 25 mM Tris-HCl, 150 mM KCl, 3 mM MgCl2, BSA (printed 500 mg/mL), 20 units/mL SUPERase IN; pH not stated; 500 nM RNA pool, 1 h, 4 C; TDP-43 5, 50, 500 nM; high values mean tight binding
Details: protein: recombinant; tags: SBP (GST cleaved off with PreScission; pGEX-GST-SBP)
Outline: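 Streptavidin beads captured recombinant SBP-tagged TDP-43 at 5, 50 or 500 nM, and the beads were incubated for 1 h at 4 °C with 500 nM of an in vitro-transcribed pool of 260-nt 3′ UTR oligos in 25 mM Tris-HCl, 150 mM KCl, 3 mM MgCl2, BSA and SUPERase IN. After washing, bound RNA was eluted with biotin, reverse transcribed, PCR-amplified and sequenced. Binding is reported as R, the mapped-read-normalized abundance of each oligo in the bound sample divided by its abundance in the input. Two independent protein batches served as duplicates.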

Chain of TDP-43 (Q13148 whole entry): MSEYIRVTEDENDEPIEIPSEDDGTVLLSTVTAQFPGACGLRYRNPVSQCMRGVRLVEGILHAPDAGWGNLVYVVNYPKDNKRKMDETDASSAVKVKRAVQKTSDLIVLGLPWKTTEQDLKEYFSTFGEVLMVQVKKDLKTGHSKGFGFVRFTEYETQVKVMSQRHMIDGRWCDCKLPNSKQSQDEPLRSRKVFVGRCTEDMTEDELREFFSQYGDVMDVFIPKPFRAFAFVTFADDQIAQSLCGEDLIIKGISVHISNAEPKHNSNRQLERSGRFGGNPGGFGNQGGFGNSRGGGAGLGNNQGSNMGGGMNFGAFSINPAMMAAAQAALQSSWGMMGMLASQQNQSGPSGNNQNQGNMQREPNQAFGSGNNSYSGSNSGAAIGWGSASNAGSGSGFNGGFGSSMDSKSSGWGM

| Binder | binding signal |
| --- | --- |
| B1 | 0.996 R (bound/input frequency ratio) |
| B2 | 0.305 R (bound/input frequency ratio) |
| B3 | 0.308 R (bound/input frequency ratio) |
| B4 | 1.85 R (bound/input frequency ratio) |
| B5 | 1.33 R (bound/input frequency ratio) |
| B6 | 1.01 R (bound/input frequency ratio) |
| B7 | 0.874 R (bound/input frequency ratio) |
| B8 | 0.919 R (bound/input frequency ratio) |
| B9 | 0.201 R (bound/input frequency ratio) |
